From PubChem BioAssay
Only some compounds are listed: those with a hit (about 4.1% of all), similar ones and a draw of the others.
DAX1 inh-1 – inhibitors of DAX1 repression of SF-1 activated StAR promoter; HEK293T StAR-luciferase reporter, SF-1/DAX-1 repression relief; 370,000 tested, 1.1% active; inhibition, % at 6.8 µM; AID 652010;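 active means inhibition above the mean over all tested compounds plus 3 SD, cut at about 3.6% in these data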;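 further: 0% = DAX-1 cells with DMSO and 100% = cells lacking DAX-1 with DMSO; higher inhibition means more luminescence from relief of DAX-1 repression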
hcDAF12 agonist – activators of H. contortus DAF-12 nuclear receptor | HEK293 hcDAF-12 lit1-tk-luc reporter, luminescence; 0% DMSO, 100% Δ7-dafachronic acid | activation, % at 6.8 µM | 370,000 tested, 1.4% active | AID 652067;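 active means activation above the mean of all tested compounds plus 3 SD, cut at about 5.5% in these data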;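 further: 100% = response to 3 µM Δ7-dafachronic acid high control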
DAX1 inh-2 – inhibitors of human orphan nuclear receptor DAX1 (NR0B1). HEK293 Gal4-DAX1 luciferase reporter, luminescence. AID 504766. inhibition, % at 6.75 µM. 340,000 tested, 0.99% active. P51843;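 active means inhibition above the mean over all tested compounds plus 3 SD, cut at about 4.2% in these data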;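 further: 0% = DAX1-transfected cells with DMSO and 100% = empty-vector control cells with DMSO; inhibition shows as a rise in luminescence from relieved DAX1 repression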
Target sequence (P51843 207-470 limits assumed): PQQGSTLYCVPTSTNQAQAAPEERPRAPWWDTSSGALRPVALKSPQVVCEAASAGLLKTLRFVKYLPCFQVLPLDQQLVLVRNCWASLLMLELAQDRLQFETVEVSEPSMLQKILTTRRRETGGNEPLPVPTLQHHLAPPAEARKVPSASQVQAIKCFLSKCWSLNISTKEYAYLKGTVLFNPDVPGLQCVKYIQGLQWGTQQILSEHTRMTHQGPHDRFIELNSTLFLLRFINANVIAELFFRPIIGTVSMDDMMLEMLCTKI
ssDAF-12 act – activators of S. stercoralis DAF-12 nuclear receptor | AID 652126 | HEK293 ssDAF-12/GRIP1 lit1-tk-luc reporter, luminescence; % of 3 µM dafachronic acid response | activation, % at 6.8 µM | 370,000 tested, 1% active;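 active means activation above the mean over all tested compounds plus 3 SD, cut at about 0.9% in these data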;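 further: 0% = DMSO-only wells and 100% = 3 µM delta7-dafachronic acid wells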
hgDAF12 agonist – hgDAF-12 agonism, primary luciferase screen | HEK293 GAL4-hgDAF12 UAS-luciferase reporter, agonist luminescence; normalized to butyrate control | activation, % at 6.8 µM | 370,000 tested, 1.8% active;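 active means activation above a cutoff set at the mean of all screened compounds plus 3 SD, cut at about 10% in these data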;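 further: 0% = DMSO wells and 100% = sodium butyrate wells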
* = called active by the depositor; x = no result shown.

SMILES	DAX1 inh-1	hcDAF12 agonist	DAX1 inh-2	ssDAF-12 act	hgDAF12 agonist
CCc1ccc(C(=O)NNC(=O)CCc2nc3ccccc3c(=O)[nH]2)cc1	3.6*	-1	1	0	1
C#CCNC(=O)C[C@H]1C[C@@]2(C(=O)OC)C(=C[C@H](COCc3ccccc3)O[C@@H]2C)N(Cc2ccc(Cl)cc2Cl)C1=O	-2	-2	x	-2	1
COC(=O)c1cc(NC(=O)c2cccs2)ccc1N1CCOCC1	-1	-2	1	-2	0
Cn1c(SC/C=C/c2ccccc2)nnc1-c1cccnc1	0	-1	x	-2	2
CN1C(=O)OC2(C)CCc3ccccc3C12C (configuration not stated)	0	0	-1	-1	4
COc1ccccc1C=NN=C(N)C(N)=NN=Cc1ccccc1OC	-1	0	-1	0	2
COc1cc(C2C(C#N)=C(N)Oc3cc(O)ccc32)cc(OC)c1OC (configuration not stated)	0	0	0	-1	-1
CCN(CC)C(=O)Cn1cc(S(=O)(=O)CC(=O)Nc2ccc3c(c2)OCCO3)c2ccccc21	0	0	1	2.0*	2
O=S1(=O)CC=C(CSC(=S)NC2CCS(=O)(=O)C2)C1 (configuration not stated)	0	-1	4.3*	0	4
N/C(=N\OC(=O)Cc1cccs1)c1ccc([N+](=O)[O-])cc1	-1	-1	-1	-1	11*
C=C(C)C1CC=C(C)/C(=N/NC(=O)c2cccc([N+](=O)[O-])c2)C1 (configuration not stated)	0	1	1	-1	4
Nc1ccccc1SCC(=O)Nc1ccc2c(c1)OCO2	4.2*	1	0	0	5
Clc1ccc(/C=C\c2nccc3c2[nH]c2ccccc23)cc1	1	5.7*	1	0	9
CCOc1ccc(N(CC(=O)Nc2ccc(F)c(F)c2)S(=O)(=O)c2c(C)noc2C)cc1	1	-1	4.4*	-1	-1
COC(=O)[C@H]1C[C@@]2(n3ccc4ccccc43)c3ccccc3N(S(=O)(=O)c3ccccc3)[C@H]2N1C(=O)CNC1CCCCC1	-2	-1	x	-1	-1
CCOC(=O)c1ccc2ncc(-c3ccccc3)nc2c1	4.3*	0	2	-1	4
CCN1C(=O)C(=CC=CN(C)c2ccccc2)SC1=S	2	0	4.7*	0	7
N#CC1=C(O)C(c2ccccc2)n2c1nc(=O)c1ccccc12 (configuration not stated)	1	1	7.3*	-1	2
N#Cc1ccccc1NC(=O)c1ccc2c(Cl)c3c(nc2c1)CCCC3	1	0	3	-1	4
O=C(Nc1ccccc1Oc1ccccc1)NC1CCCCN(Cc2ccc(Cl)cc2)C1=O (configuration not stated)	-1	0	x	-1	2
Cc1cnc(NC(=O)CCc2ccccc2)s1	-1	-1	-2	-1	6
COc1cc(C(=O)N2CCC2(C)C(=O)NC(C)C)cc(OC)c1OC (configuration not stated)	0	1	x	-1	1
O=C(Nc1ccc(Br)cc1)c1cnc[nH]1	0	6.5*	3	0	11*
O=C1NC(=S)NC1=Cc1ccc(Cl)cc1Cl	-1	-1	1	-1	0
COc1cc(Nc2cc(C)nc3ncnn23)cc(OC)c1OC	0	1	5.5*	-1	0
SMILES	DAX1 inh-1	hcDAF12 agonist	DAX1 inh-2	ssDAF-12 act	hgDAF12 agonist
Cc1cccc(NC(=S)Nc2ccccn2)c1	1	5	5.3*	1.0*	7
CCOc1ccc(CCNC(=O)c2cc3sccc3n2CC)cc1OC	-4	-5	x	-2	-4
C=CCN=C1NC(CCc2ccccc2)C(C(=O)OC)=C(C)N1Cc1cccc(C(F)(F)F)c1 (configuration not stated)	-1	5	x	1.5*	-1
Cc1ccc2c(c1)NC(=O)C(CC(=O)NCCCN1CCCCC1)O2 (configuration not stated)	0	-1	4.5*	-1	6
Cc1ccc(OCc2cc(C(=O)N(C)C3CCCc4ccccc43)no2)cc1C (configuration not stated)	1	5.8*	2	-1	11*
O=[N+]([O-])c1nn(-c2ccc3c(c2)OCCO3)n(O)c1=NCc1ccccc1Cl	2	1	2	0	7
COc1ccccc1N1C[C@@H]2C[C@@H](c3ccco3)N3CCC[C@@]23C1=O	0	-1	4.9*	-1	-1
Cc1cccc(S(=O)(=O)N(C)C[C@@H]2OCc3cnnn3CCCC(=O)N([C@H](C)CO)C[C@H]2C)c1	0	-1	0	-1	-2
CCOC(=O)Cn1cc(CN2CCS(=O)(=O)N(Cc3ccc(OC)cc3)C(C(=O)OC)C2)nn1 (configuration not stated)	0	-2	x	-1	-1
O=C(NCCc1c[nH]c2ccccc12)/C(=C/c1cccnc1)NC(=O)c1ccco1	-1	0	4.5*	0	-2
CCCCNS(=O)(=O)/C=C/c1cc2c(cc1CNC(=O)OC(C)(C)C)OCO2	-1	-3	x	-1	0
CCOc1ccc(Br)cc1C(=O)N/N=C/c1c[nH]c2ccccc12	0	0	3	-1	2
O=C(CCn1nnc(-c2cccs2)n1)NCc1cccs1	-1	0	x	-1	2
FC(F)(F)c1ccc(Oc2ccccc2Cl)nc1	0	0	1	-2	2
Oc1ccc(-c2cn3ccccc3n2)cc1O	2	6.1*	1	0	8
CC1CC(=O)c2cnc(Nc3ccccc3)nc2C1 (configuration not stated)	4.0*	4	3	0	10
CC(=O)c1cccc(OCc2cc(C(=O)N(C)CCc3cnn(C)c3)no2)c1	2	2	0	-1	1
O=C(CNC(=O)c1ccncc1)N/N=C/c1ccc(Br)cc1	0	-2	6.5*	-1	-1
O=C(COc1ccc(Cl)cc1Cl)Nc1ccc(C(=O)Nc2ccccc2C(=O)O)cc1	4.3*	2	0	0	0
CC(C)COc1cccc(C(=O)Nc2ccc(S(=O)(=O)N3CCOCC3)cc2)c1	0	-2	-1	-2	1
CNc1ccc(-c2cccc(CO)c2)cn1	1	3	x	-1	11*
CC1(C(=O)Nc2ccc3ccccc3c2)CCC(=O)N1C1CCN(Cc2ccccc2)CC1 (configuration not stated)	1	-2	x	-1	0
CCCOc1ccc(N2C(=O)CC(N3CCN(c4ccc([N+](=O)[O-])cc4)CC3)C2=O)cc1 (configuration not stated)	-1	-4	5.2*	-2	-2
Nc1nc2ccccc2n1S(=O)(=O)c1ccc(Cl)cc1	4.2*	0	x	-1	-1
CCOc1ccc(/C=C/C(=O)c2ccccc2)cc1	2	6.2*	4	0	8
O=c1oc2cc(Cl)ccc2n1CSc1nc2ccccc2s1	3	6.5*	3	1	12*
O=C1COc2ccc(OCc3ccc(F)cc3)cc21	1	5	1	0	12*
N#CCSc1nnc(-c2ccc3c(c2)OCO3)o1	1	-2	0	-1	0
